PubChem BioAssay (EPA / NIEHS)
Calls of active or inactive are those of the source. Rule for the calls: active = hit-call score of the fitted dose curve at least 0.9, where 1 is the maximum; inactive = score below 0.9.

The compounds below were run on growth arrest and DNA damage 45 (GADD45B), GADD45B (gene 4616) (assay: LTEA_HepaRG_GADD45B: Life Technologies and Expression Analysis (LTEA) Assay for growth arrest and DNA damage 45 (GADD45B) using HepaRG (AID 2283461)). Settings: mRNA level, 48 h; actives raise or lower the signal.
Method: LTEA_HepaRG is a cell based, multiplexed-readout assay that uses HepaRG, a human liver cell line, with measurements taken at 48 hours after chemical dosing on a 96-well plate.LTEA_HepaRG_GADD45B is one of 102 assay component(s) measured in the LTEA HepaRG cell culture assay. It is a marker of Cell proliferation, survival, death.Data from the assay component LTEA_HepaRG_GADD45B was analyzed into 1 endpoint. This assay endpoint, LTEA_HepaRG_GADD45B, was analyzed with bidirectional fitting relative to DMSO as the negative control and baseline of activity. Using a type of inducible reporter, measures of mRNA induction for gain or loss-of-signal activity can be used to understand regulation of transcription factor activity. To generalize the intended target to other relatable targets, this assay endpoint is annotated to the mutagenicity response intended target family, where the subfamily is Cell proliferation, survival, death.
A total of 1060 chemcials from the ToxCast library were tested in eight-point concentration-response experiments. Cell culture and cytotoxicity assays were conducted at Thermo Fisher Scientific's Custom Services facility (Madison, WI). A single lot of human HepaRG cells (Thermo Fisher Scientific, Frederick, MD) was used for the cell culture experiments. 96-well format collagen type I coated plates of human HepaRG cells were prepared using established methods. Briefly, cryopreserved HepaRG cells were thawed, plated at a density of approximately 100,000 cells/well in HepaRG Thaw, Plate, and General Purpose media (HPRG770, Thermo Fisher Scientific), and incubated for 48 hours. 0.5% DMSO was selected as vehicle control to balance the requisite need of DMSO in HepaRG cultures to maintain differentiation (for example, baseline metabolism, proportions of hepatocytes vs. cholangiocytes), while enabling further hepatic receptor pathway activation (for example, PXR and CAR) in response to chemical exposure. 48 hours after plating, the culture medium was replaced with HepaRG Serum-Free Incudtion Media. Cells were exposed to each test chemical in duplicate and maintained in CO2 incubators for another 48 hours. Chemical plates were thawed to room temperature and 200x concentrations of treatment groups were prepared. 8-point conentration-reponse curves were made with the highest exposure at 100 uM, followed by half-log dilutions, all in 0.5% DMSO. Each test plate contained variouse controls, induction positive controls (1mM phenobarbital), cytotoxicity positive controls ([…] aflatoxin B1), vehicle controls (0.5% DMSO), and total lysis controls (0.5% DMSO). Cell morphology images were taken using an Essen IncuCyte FLR automated microscope, with six 96-well plates imaged in about 24 minutes. Images were captured and exported and JPEG files. Spent culture media was transfered to black-well plates for the LDH assay, and remaining media was sorted at -80 C for later use. Cells were treated with RLT buffer and frozen until shipped for gene expression analysis. Total RNA was isolated from the cell suspension in 75 uL of Buffer RLT (Qiagen, Germantown, MD 20874) by Quintiles/Expression Analysis (Durham, NC) using a custom isolation procedure. Total RNA from each plate well was transferred to a preamplification plate. Fluidigm's 96.96 Dynamic ArrayTM (Fluidigm, Amsterdam, the Netherlands) technology was used for gene expression analyses by quantitative reverse transcription polymerase chain reaction (qRT-PCR, performed by Quintiles/Expression Analysis, Durham, NC)89. Standard TaqManTM Assays (Applied Biosystems/ThermoFisher Scientific, Foster City, CA) were used to assess the expression of 93 genes selected based on their selectivity and sensitivity to important hepatic receptors known to be modulated by environmental chemicals; importance in human hepatocyte functionality; and hepatotoxicity. […]
With `CCCSP(=O)(OCC)SCCC` the outcome was “inactive”.
For `COc1ccc(C(=CC(=O)N2CCOCC2)c2ccc(Cl)cc2)cc1OC`, the outcome was “inactive”.
`N#CSCSC#N` was tested, and the AC50 was 50 µM (active).
With `CCOC(=O)COc1cc(-c2nn(C)c(OC(F)F)c2Cl)c(F)cc1Cl` the outcome was “inactive”.
For `CC(C)N(C(=O)SCC(Cl)=C(Cl)Cl)C(C)C`, the outcome was “inactive”.
In the case of `CN(C)C(=O)Nc1cccc(C(F)(F)F)c1`, the outcome is reported as “inactive”.
With `C#CCC1=C(C)C(OC(=O)C2C(C=C(C)C)C2(C)C)CC1=O` (stereo not given) the outcome was “inactive”.
`CCOP(=S)(OCC)Oc1ccc([N+](=O)[O-])cc1` was tested, and the outcome was “inactive”.
For `CCc1cnc(C2=NC(C)(C(C)C)C(=O)N2)c(C(=O)O)c1` (stereo not given), the outcome was “inactive”.
For `COP(=O)(OC)OC(Br)C(Cl)(Cl)Br` (stereo not given), the outcome was “inactive”.
For `CCOC(=O)CC(SP(=O)(OC)OC)C(=O)OCC` (stereo not given), the outcome was “inactive”.
For `CC[C@H](C)[C@H]1O[C@]2(C=C[C@@H]1C)C[C@@H]1C[C@@H](C/C=C(\C)[C@@H](O[C@H]3C[C@H](OC)[C@@H](O[C@H]4C[C@H](OC)[C@@H](NC)[C@H](C)O4)[C@H](C)O3)[C@@H](C)/C=C/C=C3\CO[C@@H]4[C@H](O)C(C)=C[C@@H](C(=O)O1)[C@]34O)O2`, the AC50 was 50 µM (active).
For `CCNc1nc(Cl)nc(NC(C)(C)C#N)n1`, the outcome was “inactive”.
For `CCc1cccc(C)c1N(C(=O)CCl)C(C)COC` (stereo not given), the outcome was “inactive”.
With `CC(=NC#N)N(C)Cc1ccc(Cl)nc1` the outcome was “inactive”.
For `CCCCOC(=O)c1ccccc1C(=O)O`, the outcome was “inactive”.
With `CCC(CC)Nc1c([N+](=O)[O-])cc(C)c(C)c1[N+](=O)[O-]` the outcome was “inactive”.
In the case of `CCOP(=O)(NC(C)C)Oc1ccc(SC)c(C)c1` (stereo not given), the outcome is reported as “inactive”.
In the case of `CCOP(=S)(OCC)SCCSCC`, the outcome is reported as “inactive”.
With `CCOP(=S)(Oc1cnc(C(C)(C)C)nc1)OC(C)C` (stereo not given) the outcome was “inactive”.
`CCOP(=O)(OCC)Oc1cc(C)nc(C(C)C)n1` was tested, and the outcome was “inactive”.
With `CCCSP(=O)(OCC)Oc1ccc(Br)cc1Cl` (stereo not given) the outcome was “inactive”.
`CSC1=N[C@@](C)(c2ccccc2)C(=O)N1Nc1ccccc1` was tested, and the outcome was “inactive”.
In the case of `COc1cccc(C(=O)NN(C(=O)c2cc(C)cc(C)c2)C(C)(C)C)c1C`, the outcome is reported as “inactive”.
`CCC(=NOC/C=C/Cl)C1=C(O)CC(C2CCOCC2)CC1=O` (stereo not given) was tested, and the outcome was “inactive”.
For `CCC(=O)Nc1ccc(Cl)c(Cl)c1`, the outcome was “inactive”.
`Nc1c(Cl)cc([N+](=O)[O-])cc1Cl` was tested, and the AC50 was 11.9 µM (active).
In the case of `COP(=O)(NC(C)=O)SC` (stereo not given), the outcome is reported as “inactive”.
For `C[Si](Cn1cncn1)(c1ccc(F)cc1)c1ccc(F)cc1`, the outcome was “inactive”.
In the case of `CC(Oc1cccc(Cl)c1)C(=O)O` (stereo not given), the outcome is reported as “inactive”.
With `Cc1nn(-c2cc(NS(C)(=O)=O)c(Cl)cc2Cl)c(=O)n1C(F)F` the outcome was “inactive”.
`CC1=NNC(=O)N(/N=C/c2cccnc2)C1` was tested, and the outcome was “inactive”.
`CSc1nc(NC(C)C)nc(NC(C)C)n1` was tested, and the outcome was “inactive”.
For `CCOP(=O)(SC(C)CC)N1CCSC1=O` (stereo not given), the outcome was “inactive”.
In the case of `CN(C)[C@@H]1C(=O)C(C(N)=O)=C(O)[C@@]2(O)C(=O)C3=C(O)c4c(O)cccc4[C@@](C)(O)[C@H]3[C@H](O)[C@@H]12`, the outcome is reported as “inactive”.
In the case of `CCCOc1nn(C(=O)NS(=O)(=O)c2ccccc2C(=O)OC)c(=O)n1C`, the outcome is reported as “inactive”.
For `COP(=O)(OC)C(O)C(Cl)(Cl)Cl` (stereo not given), the outcome was “inactive”.
In the case of `Cc1ccn2nc(S(=O)(=O)Nc3c(F)cccc3F)nc2n1`, the outcome is reported as “inactive”.
For `O=[N+]([O-])c1cc(C(F)(F)F)c(Cl)c([N+](=O)[O-])c1Nc1ncc(C(F)(F)F)cc1Cl`, the outcome was “inactive”.
For `CC(COc1ccc(Oc2ccccc2)cc1)Oc1ccccn1` (stereo not given), the outcome was “inactive”.
